According to PubChem BioAssay:
“And” between values parts separate entries of the source, which are not always exact repeats. Equal values may be shown once. The source made the active and inactive calls. Unless noted, the rule behind the calls is not given here.

How the values were obtained:
[1] = sensitizers of A549 cells to miR-34 induction, primary screen, imaging, A549 dox-inducible miR-34, nuclei and caspase counts (AID 1347080;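 active = compounds whose cell count with miR-34 switched on is under 0.7 times the count with it off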); conditions: A549 miR-34 inducible, Hoechst nuclei count, 48 h
[2] = inhibitors of Cryptococcus chitosan production, flow cytometry, Cibacron Brilliant Red staining (AID 1347148); conditions: Cryptococcus neoformans chitosan, stronger effect = lower value; at 10 µM unless noted;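 note: compound exposure lasted three days at 37 degrees C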
[3] = hESC survival regulators, cell-based (AID 493140); conditions: human embryonic stem cell survival screen; stronger effect = higher value;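 note: cells exposed to compounds for four days before counting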
[4] = circadian clock period modulators, cell-based, LOPAC library, luminescence reporter (AID 2774); conditions: circadian reporter cells, at 7 µM, actives lie on both sides;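 note: values are relative to mean of DMSO wells on each plate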
[5] = tested on: Hepatitis C virus NS3 helicase; test: HCV NS3 helicase inhibitors, primary screen, biochemical, fluorescence polarization, LOPAC1280 library (AID 687035; in the data active = inhibition above about 37%); conditions: Purified HCV NS3 helicase, Cy5-dT15 ssDNA binding fluorescence polarization; stronger effect = higher value; concentration not given here
[6] = Cy5 fluorescence quenching or enhancement artefacts, artefact control for HCV NS3 helicase inhibitor project, biochemical, LOPAC1280 (AID 687037); conditions: Cy5-DNA-NS3h complex fluorescence interference counterscreen
[7] = phospholipid biosynthesis inhibitors in animal cells, primary screen, cell-based, LOPAC library, screen 4 (AID 1347384); conditions: phospholipid biosynthesis inhibition screen, at 10 µM
[8] = viability rescue of complex I mutant cybrids, primary screen, cell-based, galactose medium, ATP luminescence (AID 1645843;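 active = z-score of at least 1.8 in each of two replicates, scored against plate mean and spread of sample wells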;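 note: positive z means more ATP and so rescue of galactose-driven cybrid death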); conditions: complex I mutant cybrid cells, 72 h, stronger effect = higher value
[9] = survival rescue of mitochondrial mutant cells in low glucose, primary screen, MELAS cybrids, Rieske KO mouse fibroblasts, CellTiter-Glo (AID 1508586;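 active = mean z-score across replicates of 1.96 or higher in either the MELAS or the Rieske mutant cell line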;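 note: z relative to plate mean and SD of compound and empty wells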)
[10] = measured here: relative caspase fold change +Dox/-Dox
[11] = measured here: total cells with miR-34 induction, stronger effect = lower value
[12] = measured here: total cells without miR-34 induction
[13] = stronger effect = lower value, cell number ratio, induced over uninduced

CCCCC/C=C\C/C=C\C/C=C\C/C=C\CCCC(=O)NCc1ccc(O)c(OC)c1
fold change ([1]; stronger effect = lower value): 0.841 (inactive) and 1 (inactive)
fold change [1, 10]: 1.08 and 0.996
cell count [1, 11]: 2750 and 5480
cell count [1, 12]: 3270 and 5460
fold fluorescence [2]: 5.97 [at 113.7 µM] (inactive)

c1cc2cc(N3CCNCC3)ccc2cn1
fold change [1, 13]: 0.956 (inactive)
fold change [1, 10]: 0.665
cell count [1, 11]: 5380
cell count [1, 12]: 5630

N#CC(C#N)=NNc1ccc(OC(F)(F)F)cc1
fold change ([1]; stronger effect = lower value): 1.05 (inactive)
fold change [1, 10]: 0.834
cell count [1, 11]: 1180
cell count [1, 12]: 1130
fold fluorescence [2]: 9.07 [at 196.7 µM] (inactive)

CCCCC/C=C\C/C=C\C/C=C\C/C=C\CCCC(=O)N[C@@H](C)CO
fold change [1, 13]: 1.04 (inactive)
fold change [1, 10]: 0.734
cell count [1, 11]: 6190
cell count [1, 12]: 5940
fold fluorescence [2]: 6.15 (inactive)

COC(=O)[C@@]1(O)CC2OC1(C)n1c3ccccc3c3c4c(c5c6ccccc6n2c5c31)C(=O)NC4 (stereo partly drawn)
fold change ([1]; stronger effect = lower value): 0.903 (inactive)
fold change [1, 10]: 1.29
cell count [1, 11]: 2180
cell count [1, 12]: 2410

CCCCCCC(=O)O[C@H]1CC[C@H]2[C@@H]3CC(=O)C4=CC(=O)CC[C@]4(C)[C@H]3CC[C@]12C
fold change ([1]; stronger effect = lower value): 0.899 (inactive)
fold change [1, 10]: 0.574
cell count [1, 11]: 5250
cell count [1, 12]: 5830

C[C@@]1(CO)[C@H](O)CC[C@@]2(C)[C@H]1CC[C@H]1C[C@@H]3C[C@@]12CC[C@]3(O)CO
fold change ([1]; stronger effect = lower value): 1.03 (inactive)
fold change [1, 10]: 0.966
cell count [1, 11]: 2420
cell count [1, 12]: 2350

CCCCC/C=C\C/C=C\C/C=C\C/C=C\CCCC(=O)NC[C@@H](C)O
fold change [1, 13]: 0.961 (inactive)
fold change [1, 10]: 0.786
cell count [1, 11]: 5790
cell count [1, 12]: 6030

CCCCC/C=C\C/C=C\C/C=C\C/C=C\CCCC(N)=O
survival [3]: 110 (inactive)
fold change ([1]; stronger effect = lower value): 1.05 (inactive) and 1.02 (inactive)
fold change [1, 10]: 1.34 and 1.46
cell count [1, 11]: 6020 and 5980
cell count [1, 12]: 5750 and 5890
fold fluorescence [2]: 4.13 (inactive)

CCCCC/C=C\C=C\[C@H](CCCCCCCC(=O)O)OO
survival [3]: 87.6 (inactive)
fold change ([1]; stronger effect = lower value): 0.93 (inactive)
fold change [1, 10]: 1.23
cell count [1, 11]: 5880
cell count [1, 12]: 6320
fold fluorescence [2]: 5.11 [at 1 µM] (inactive)

N[C@@]1(C(=O)O)CC[C@@H](C(=O)O)C1
period change [4]: -0.105 h (inactive)
inhibition [5]: -5% (inactive)
fluorescence ratio (interference) [6]: 1 (inactive)
fold change ([1]; stronger effect = lower value): 1.04 (inactive)
fold change [1, 10]: 2.1
cell count [1, 11]: 10500
cell count [1, 12]: 10000
outcome [7]: inactive
z-score [8]: 0.225 (inactive)

NC1CC1c1ccccc1 (stereo not drawn)
period change [4]: 0.03 h (inactive)
inhibition [5]: -1% (inactive)
fluorescence ratio (interference) [6]: 1 (inactive)
fold change ([1]; stronger effect = lower value): 0.977 (inactive) and 0.888 (inactive)
fold change [1, 10]: 1.3 and 1.48
cell count [1, 11]: 10200 and 8220
cell count [1, 12]: 10400 and 9270
outcome [7]: inactive
z-score ([9]; MELAS cybrid survival, CellTiter-Glo 48 h, stronger effect = higher value): -0.158 (inactive)
z-score ([9]; Rieske KO mouse fibroblast survival, CellTiter-Glo 72 h): -0.299
z-score [8]: 0.355 (inactive)

C=CCN1CC[C@]23CCCCC2[C@H]1Cc1ccc(O)cc13 (stereo partly drawn)
period change [4]: 0.175 h (inactive)
inhibition [5]: -4% (inactive)
fluorescence ratio (interference) [6]: 1 (inactive)
fold change ([1]; stronger effect = lower value): 1.09 (inactive)
fold change [1, 10]: 0.636
cell count [1, 11]: 10900
cell count [1, 12]: 10000
outcome [7]: inactive
z-score [8]: -0.095 (inactive)

NC(CP(=O)(O)O)C(=O)O (stereo not drawn)
period change [4]: -0.025 h (inactive)
inhibition [5]: -2% (inactive)
fluorescence ratio (interference) [6]: 1 (inactive)
fold change ([1]; stronger effect = lower value): 1.01 (inactive)
fold change [1, 10]: 2.04
cell count [1, 11]: 10500
cell count [1, 12]: 10400
outcome [7]: inactive
z-score [8]: 0.29 (inactive)

CCCCC/C=C\C/C=C\C/C=C\C/C=C\CCCC(=O)NCCO
survival [3]: 114 (inactive)
fold change ([1]; stronger effect = lower value): 0.996 (inactive) and 0.983 (inactive)
fold change [1, 10]: 0.958 and 0.763
cell count [1, 11]: 6110 and 5070
cell count [1, 12]: 6130 and 5160
fold fluorescence [2]: 5.85 (inactive)

O=C(NC1CN2CCC1CC2)c1cc2ccoc2cn1 (stereo not drawn)
fold change ([1]; stronger effect = lower value): 0.991 (inactive)
fold change [1, 10]: 1.41
cell count [1, 11]: 10200
cell count [1, 12]: 10300
outcome [7]: inactive
z-score [8]: 0.38 (inactive)

COC(C/C=C/C=C/CC/C=C\CC(C)/C=C\C(=C/C(=O)O)CC(=O)O)/C(C)=C\C=C(/C)C(=O)O (stereo not drawn)
fold change [1, 13]: 0.975 (inactive)
fold change [1, 10]: 1.25
cell count [1, 11]: 5720
cell count [1, 12]: 5870
fold fluorescence [2]: 5.28 [at 10.3 µM] (inactive)

CCCCC/C=C\C/C=C\CCCCCCCC(=O)NCCO
survival [3]: 162 (inactive)
fold change ([1]; stronger effect = lower value): 1.09 (inactive) and 1.06 (inactive)
fold change [1, 10]: 1.07 and 1.16
cell count [1, 11]: 5710 and 5830
cell count [1, 12]: 5220 and 5490
fold fluorescence [2]: 4.78 (inactive)

N#CC(C#N)=Cc1ccc(O)cc1
survival [3]: 59.8 (inactive)
fold change ([1]; stronger effect = lower value): 1.08 (inactive)
fold change [1, 10]: 1.22
cell count [1, 11]: 5450
cell count [1, 12]: 5070
fold fluorescence [2]: 5.71 [at 293.8 µM] (inactive)

C[C@]12Cc3cn4c(nc3C=C1CCC1C2CC[C@@]2(C)[C@H]1CC[C@@]2(O)C#N)nc1ccccc14 (stereo partly drawn)
period change [4]: 0.285 h (inactive)
inhibition [5]: 0% (inactive)
fluorescence ratio (interference) [6]: 1 (inactive)
fold change ([1]; stronger effect = lower value): 1.02 (inactive)
fold change [1, 10]: 0.934
cell count [1, 11]: 1380
cell count [1, 12]: 1350
outcome [7]: inactive
z-score [8]: -0.25 (inactive)

C[C@@H]1O[C@@H](O[C@H]2C[C@@H](O)[C@]3(CO)[C@@H]4C(CC[C@]3(O)C2)[C@@]2(O)CC[C@H](C3COC(=O)C3)[C@@]2(C)C[C@H]4O)[C@H](O)[C@H](O)[C@H]1O (stereo partly drawn)
period change [4]: -0.47 h (inactive)
inhibition [5]: -1% (inactive)
fluorescence ratio (interference) [6]: 1 (inactive)
fold change ([1]; stronger effect = lower value): 0.861 (inactive)
fold change [1, 10]: 1.72
cell count [1, 11]: 370
cell count [1, 12]: 430
outcome [7]: inactive
z-score [8]: -0.995 (inactive)

CCCCC/C=C\C/C=C\C/C=C\CCCCCCC(=O)NCCO
survival [3]: 87.2 (inactive)
fold change ([1]; stronger effect = lower value): 0.972 (inactive) and 1.13 (inactive)
fold change [1, 10]: 1.55 and 0.675
cell count [1, 11]: 5830 and 6550
cell count [1, 12]: 5990 and 5800
fold fluorescence [2]: 5.22 (inactive)
